Some test systems named below: HCT-15 colon; HT29 colon; SNB-75 CNS; SNB-19 CNS; U251 CNS; SK-MEL-5 melanoma; UACC-62 melanoma; LOX IMVI melanoma; SK-MEL-28 melanoma; PC-3 prostate.
What all share (assay): NCI-60 one-dose screen, 48 h (100 = growth as untreated, 0 = no growth, -100 = all killed)
Holding throughout (conditions): 10 µM unless noted

13 molecules from PubChem BioAssay (NCI) can be followed below.

Structures are written as SMILES. About 83,000 compounds went through this panel and 20% of them were active in at least one assay; those are over-represented in the sample as a whole.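 Activity criterion: percent growth below 10, measured after cells in 96-well plates were exposed to a single compound concentration for 48 hours.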 A number with no mark means an inactive call. Activity calls are given as the source filed them.

Regarding `CCCCCCC/C=C/[C@H]1O[C@]23C(=O)C[C@@]4(C[C@@H](OC5OC(CO)C(O)C(O)C5O)C[C@@H]4[C@H]2C=C1C)OC3=O` (stereo partly specified), the growth is -5.27% (active) in the assay with HCT-15 colon; 0.865% (active) in the assay on HT29 colon; 70.6% with SNB-75 CNS; 21.2% in the assay on SNB-19 CNS; -2.96% (active) in the assay with U251 CNS; 8.74% (active) in the assay on SK-MEL-5 melanoma. Also, the growth in the assay with UACC-62 melanoma is 14.2%; with LOX IMVI melanoma, -67.7% (active); with SK-MEL-28 melanoma, -5.61% (active).

Take `c1ccc2nc(N3CCOCC3)c(N3CCCCC3)nc2c1`: the growth in the assay with HCT-15 colon is 100%; in the assay on HT29 colon, 96.1%; in the assay with SNB-75 CNS it was 76.7%; with SNB-19 CNS it was 93.9%; in the assay with U251 CNS, 96.9%; with SK-MEL-5 melanoma, 96.8%. The growth with UACC-62 melanoma is 83.1%; in the assay on LOX IMVI melanoma, 99.1%; with SK-MEL-28 melanoma, 109%.

In the case of `Cc1cnc(SCc2ccc(Cl)cc2Cl)nc1Nc1ccc(Cl)c(Cl)c1`, the growth in the assay with HCT-15 colon was 99.8%; in the assay with HT29 colon, 85.1%; with SNB-75 CNS it was 85.4%; in the assay on SNB-19 CNS, 96.7%; in the assay on U251 CNS, 93.9%; in the assay on SK-MEL-5 melanoma, 93.4%. The growth was 53.4% with UACC-62 melanoma, 81.2% in the assay with LOX IMVI melanoma and 111% with SK-MEL-28 melanoma.

For the molecule `CN1C(=O)c2cc(Cl)nc3c(NC(=O)c4cccc(Cl)c4)c(Cl)c(NC(=O)c4cccc(Cl)c4)c1c23`, the growth in the assay with HCT-15 colon is -83.9% (active); in the assay with HT29 colon it was -57.7% (active); with SNB-75 CNS, 75.3%; in the assay with SNB-19 CNS it was 2.15% (active); in the assay on U251 CNS it was -68.4% (active); in the assay with SK-MEL-5 melanoma, 4.57% (active). In addition, the growth in the assay on UACC-62 melanoma was 6.83% (active); in the assay on LOX IMVI melanoma, -65.1% (active); in the assay on SK-MEL-28 melanoma, -32.2% (active).

`O=C(O)COc1ccc2c(=O)c3sc4c(=O)c5ccccc5c(=O)c4c3c(=O)c2c1`: the growth in the assay on HCT-15 colon is -75% (active); with HT29 colon, -37.4% (active); in the assay on SNB-75 CNS, -42% (active); in the assay on SNB-19 CNS, 0.0814% (active); in the assay on U251 CNS it was 29.8%; in the assay with SK-MEL-5 melanoma it was -99.6% (active). Also, the growth was -91.4% (active) in the assay on UACC-62 melanoma, -37.6% (active) in the assay with LOX IMVI melanoma and -16.2% (active) with SK-MEL-28 melanoma.

For the molecule `C=C(C)[C@@H]1CC[C@]2(C(=O)OCCOCCOCC[P+](c3ccccc3)(c3ccccc3)c3ccccc3)CC[C@]3(C)[C@H](CC[C@@H]4[C@@]5(C)CC[C@H](OC(=O)C(Cl)Cl)C(C)(C)[C@@H]5CC[C@]43C)[C@@H]12`, the growth in the assay on HCT-15 colon is 11.1%; in the assay on HT29 colon it was 5.74% (active); with SNB-75 CNS, 8.83% (active); in the assay on SNB-19 CNS, 17.6%; in the assay with U251 CNS, -5.68% (active); in the assay with SK-MEL-5 melanoma, -99.1% (active). Moreover, the growth was -39.3% (active) in the assay with UACC-62 melanoma, -91.3% (active) in the assay with LOX IMVI melanoma and -43.9% (active) in the assay with SK-MEL-28 melanoma.

As to `COc1ccc(/C(=N\O)c2cc(C)c(OC)c(C)c2)cc1O`, the growth was 16.3% with HCT-15 colon; -8.4% (active) in the assay on HT29 colon; 38.4% in the assay on SNB-75 CNS; 22.1% with U251 CNS; 37.6% in the assay on PC-3 prostate; -7.18% (active) in the assay with SK-MEL-5 melanoma. Moreover, the growth is 35.3% in the assay with UACC-62 melanoma, 24.2% in the assay with LOX IMVI melanoma and 55.4% in the assay on SK-MEL-28 melanoma.

In the case of `CCCn1c(N)c(C(N)=O)sc1=S`, the growth with HCT-15 colon is 90.6%; in the assay on HT29 colon it was 106%; in the assay on SNB-75 CNS, 82.9%; in the assay with SNB-19 CNS, 97.2%; in the assay on U251 CNS, 97.4%; with SK-MEL-5 melanoma, 111%. Also, the growth in the assay with UACC-62 melanoma was 97.9%; with LOX IMVI melanoma it was 93.7%; with SK-MEL-28 melanoma, 105%.

As to `COc1cc(N=Nc2cc(S(=O)(=O)O)cc3cc(S(=O)(=O)O)cc(O)c23)c(C)cc1N=Nc1c(S(=O)(=O)O)cc2cc(Nc3ccccc3)ccc2c1O`, the growth with HCT-15 colon was 110%; in the assay on HT29 colon, 105%; in the assay on SNB-75 CNS, 91.1%; in the assay with U251 CNS, 109%; in the assay on PC-3 prostate, 90%; in the assay with SK-MEL-5 melanoma it was 105%. Besides, the growth is 98.5% with UACC-62 melanoma, 99.4% in the assay on LOX IMVI melanoma and 109% in the assay on SK-MEL-28 melanoma.

For the molecule `C#Cc1cccc(Nc2ncnc3ccc(NC(=O)c4ccccc4)cc23)c1`, the growth was 65.3% in the assay with HCT-15 colon; 82.4% in the assay with HT29 colon; 67.2% in the assay on SNB-75 CNS; 85.4% with U251 CNS; 75.8% in the assay on PC-3 prostate; 95.5% in the assay with SK-MEL-5 melanoma. Also, the results for the growth in the assay on UACC-62 melanoma, in the assay on LOX IMVI melanoma and in the assay on SK-MEL-28 melanoma were 95.2%, 81.7% and 93.9%, respectively.

`COc1cc(/C=N/Nc2nc(-c3ccc(F)cc3)c(C#N)c(N3CCOCC3)n2)ccc1O`: the growth in the assay with HCT-15 colon is 99.9%; with HT29 colon, 96%; with SNB-75 CNS, 84%; with U251 CNS, 97.6%; in the assay on PC-3 prostate it was 96.4%; with SK-MEL-5 melanoma, 102%. In addition, the growth in the assay with LOX IMVI melanoma is 107%; with SK-MEL-28 melanoma it was 99.9%.

For the molecule `C[C@H]1[C@H](C)CC[C@]2(C(=O)OCCOCCOCC[P+](c3ccccc3)(c3ccccc3)c3ccccc3)CC[C@]3(C)C(=CC[C@@H]4[C@@]5(C)CC[C@H](OC(=O)C(Cl)Cl)C(C)(C)[C@@H]5CC[C@]43C)[C@H]12`, the growth is 17.1% with HCT-15 colon; 3.81% (active) in the assay with HT29 colon; 19.7% in the assay with SNB-75 CNS; 11.3% with U251 CNS; 5.1% (active) with PC-3 prostate; -97.7% (active) in the assay on SK-MEL-5 melanoma. Also, the growth in the assay with UACC-62 melanoma is -23.9% (active); in the assay with LOX IMVI melanoma, -21.1% (active); in the assay on SK-MEL-28 melanoma it was 30%.

Turning to `O=C(CN1N=C(c2ccc(F)cc2)CCC1=O)Nc1nc2ccccc2s1`, the growth in the assay with HCT-15 colon is 86%; in the assay with HT29 colon, 1.85% (active); in the assay with SNB-75 CNS, -49.1% (active); in the assay with U251 CNS it was 16%; with PC-3 prostate, 5.7% (active); in the assay on SK-MEL-5 melanoma, 89.3%. Besides, the figures for the growth with UACC-62 melanoma, in the assay on LOX IMVI melanoma and in the assay on SK-MEL-28 melanoma were 79.6%, -89.5% (active) and 100%, respectively.
